Screening data from PubChem.
This is a sample that favours compounds with a hit; in the whole collection about 4.6% have one here.
HSF-1 act = increases HSF-1 driven luciferase reporter signal | NIH3T3-HGL HSF-1 luciferase reporter, MG132, 8 h; 100% = twice DMSO control signal | activation, % at 9 µM | 1.7% of 300,000 active | AID 504408;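 active means mean replicate activation of at least 50% with a set share of replicates each reaching 50%; inconclusive means only one of those two conditions met; inactive means mean below 50% and too few replicates reaching it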
AHR act = activates the human aryl hydrocarbon receptor; P35869; AHR-responsive luciferase reporter cells, luminescence; activation, % at 5 µM; 2.5% of 320,000 active; AID 2796; in the data active means activation above about 47%
Target sequence (P35869 whole entry, looked up): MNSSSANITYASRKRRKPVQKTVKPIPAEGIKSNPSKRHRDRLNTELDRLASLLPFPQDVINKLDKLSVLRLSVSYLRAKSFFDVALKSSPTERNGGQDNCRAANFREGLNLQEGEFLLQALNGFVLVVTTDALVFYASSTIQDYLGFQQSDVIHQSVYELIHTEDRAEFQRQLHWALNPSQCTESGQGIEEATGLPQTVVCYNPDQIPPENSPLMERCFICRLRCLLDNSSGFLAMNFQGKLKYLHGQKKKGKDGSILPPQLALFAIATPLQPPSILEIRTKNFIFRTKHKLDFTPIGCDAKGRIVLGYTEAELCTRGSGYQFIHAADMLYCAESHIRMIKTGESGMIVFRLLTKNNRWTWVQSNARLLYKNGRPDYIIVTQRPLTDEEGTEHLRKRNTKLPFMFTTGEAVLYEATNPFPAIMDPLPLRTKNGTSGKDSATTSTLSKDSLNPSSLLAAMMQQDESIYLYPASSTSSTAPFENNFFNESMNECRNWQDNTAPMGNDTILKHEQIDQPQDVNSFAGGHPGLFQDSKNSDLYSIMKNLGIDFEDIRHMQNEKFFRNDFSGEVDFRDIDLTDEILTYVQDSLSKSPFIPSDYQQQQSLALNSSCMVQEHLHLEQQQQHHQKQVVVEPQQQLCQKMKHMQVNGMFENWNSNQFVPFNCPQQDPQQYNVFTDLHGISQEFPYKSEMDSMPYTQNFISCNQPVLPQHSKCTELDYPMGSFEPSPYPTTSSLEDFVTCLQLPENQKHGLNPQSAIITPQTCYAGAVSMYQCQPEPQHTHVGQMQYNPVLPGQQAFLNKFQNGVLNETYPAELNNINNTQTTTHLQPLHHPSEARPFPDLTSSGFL
HSF1 inhib = HSF1 inhibition; activity change, negative = inhibition, % at 7.5 µM (by protocol); 0.77% of 300,000 active; NIH3T3-HGL HSE-luciferase, MG132-induced, luminescence 8 h; stronger effect = lower value;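 active means more than half of replicate wells show activity change below -50%, luminescence cut by over half; inconclusive means some wells, but at most half, below -50%; inactive means no replicate well below -50%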;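 further: luciferase reports HSF-1 transcriptional activity via heat shock element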
FXN GAA850 act = frataxin GAA850 promoter activation. HEK293 lucGAA850 FXN promoter luciferase reporter, 24 h; percent of 10 µM SAHA response. activation, % at 6 µM. 0.56% of 360,000 active;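 active means activation above the average of all compounds screened plus 3 SD, cutoff fixed separately per campaign, cut at about 7.5% in these data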
AHR act confirm = confirmation of human aryl hydrocarbon receptor activators. shares compounds with AHR act. human cells, AHR-responsive luciferase reporter, luminescence. activation, % at 9 µM. 87% of 2,300 active. AID 2845; in the data active means activation above about 49%;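 further: HepG2 hepatoma cells carrying a DRE-driven firefly luciferase reporter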
PXR counter = activates human PXR in AHR activator counter-screen. shares compounds with AHR act. cell-based PXR reporter, luciferase luminescence. activation, % at 11.6 µM. 88% of 2,300 active; in the data active means activation above about 11%;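 further: human hepatoma DPX-2 cells expressing full-length human PXR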
Hits are given with their value; . = inactive; ? = inconclusive; / = not tested or not shown.

SMILES	HSF-1 act	AHR act	HSF1 inhib	FXN GAA850 act	AHR act confirm	PXR counter
CC(=O)Nc1ccc(S(=O)(=O)N2CCNC(=O)CC2)cc1	.	.	.	.	/	/
COc1cc(/C=N/NC(=O)c2ccc([N+](=O)[O-])cc2Cl)cc(Br)c1O	.	.	.	.	/	/
Cc1cc(N)ccc1N=Nc1c(C)n(C)n(-c2ccccc2)c1=O	.	87	.	.	119	25
Cn1c2ccccc2n2c(=O)c(=O)n(CC(=O)N3CCCc4ccccc43)nc12	.	.	.	/	/	/
CSc1nnc(NC(=O)c2nc(S(=O)(=O)Cc3cccc(C)c3)ncc2Cl)s1	.	.	?	.	/	/
C=CCOc1c(Br)cc(/C=N/NC(N)=O)cc1OC	.	89	.	.	112	25
CCN1CCN(c2cc(C)c3cc(NC(=S)N4CC(C)CC(C)C4)ccc3n2)CC1 (stereo unspecified)	.	/	.	.	/	/
CCOC(=O)c1c(NC(=O)CN(C)C)sc(C(=O)N(CC)CC)c1C	.	.	.	.	/	/
COc1ccc(N(CCCN2C(=O)c3cccc4cccc(c34)C2=O)C(=O)c2cccs2)cc1	.	100	.	.	140	93
CCc1ccc(NC(=O)c2cnccn2)cc1	.	.	.	.	/	/
COc1ccc2ccccc2c1/C=N/NC(=O)c1ccc([N+](=O)[O-])cc1	.	.	.	.	/	/
CC(C)(C)N1C(=O)c2ccccc2NC(=O)N1Cc1ccc(Br)cc1	.	.	.	.	/	/
Cc1cc2nc(-c3ccc(SCC(=O)Nc4ccc5c(c4)OCCO5)nc3)[nH]c2cc1C	/	.	/	.	/	/
O=C(CSc1nnc2ccccn12)Nc1ccc2c(c1)OCO2	.	.	.	.	/	/
COc1ccc(OC)c(Nc2nc(NCCO)c3ccccc3n2)c1	.	88	.	.	85	35
COc1ccccc1C(=O)Nc1ccc2c3c(cccc13)CC2	.	83	.	.	.	85
O=C(Nc1nc(-c2cccs2)cs1)c1ccc(Cl)cc1	.	129	.	.	123	36
Cn1c(=O)c2c(nc(N/N=C3\CCCc4ccccc43)n2Cc2ccc(F)cc2)n(C)c1=O	.	95	.	.	89	40
COc1cc(N)c(Cl)cc1NC(=O)c1ccccc1	.	94	.	.	117	15
CCOC(CNC(=O)c1cccn2c(=O)c3c(C)c(C)sc3nc12)OCC	.	.	.	.	/	/
CCOC(=O)c1c(C)[nH]c(C(=O)Nc2ccc(NC(C)=O)cc2)c1C	.	.	.	.	/	/
CC(=O)Nc1ccc(OCCOc2ccc(/C=C3\C(=N)N4N=C(C(C)C)SC4=NC3=O)cc2)cc1	.	.	.	.	/	/
Cc1ccc(/C=C/C(=O)c2ccccc(=O)c2O)c(C)c1	.	94	.	.	.	17
Cc1oc2c(cc(NS(=O)(=O)c3cccs3)c3ccccc32)c1C(=O)OC(C)C	.	92	.	.	92	162
COC(=O)C1C(=O)c2c([nH]c(C(=O)OC3CCCC3C)c2C)CC1C (stereo unspecified)	.	.	.	.	/	/
SMILES	HSF-1 act	AHR act	HSF1 inhib	FXN GAA850 act	AHR act confirm	PXR counter
Cn1c(SCC(=O)N2CCCc3ccccc32)nnc1-c1ccco1	/	.	/	.	/	/
OCCOCCn1c(C2CCCN2c2nc(-c3ccc(F)cc3)cs2)nc2cc(Cl)c(Cl)cc21 (stereo unspecified)	.	.	.	.	/	/
Cc1nc2c(=O)[nH]c(=S)n(C)c2nc1C	.	81	.	.	56	.
CCOC(=O)N1CCN(C(=O)CCS(=O)(=O)c2ccc3c(c2)CC(C)N3C(=O)CC)CC1 (stereo unspecified)	.	.	.	.	/	/
O=C(NCCCn1ccnc1)C1CC(c2cccc(Br)c2)=NO1 (stereo unspecified)	.	.	.	.	/	/
NNC(=O)c1[nH]c2ccccc2c1-c1ccccc1	.	94	.	.	.	.
CC(=O)c1ccc(-c2cnc3c(NC=O)cc(-c4cccc(C(=O)N(C)C)c4)cn23)cc1	/	/	/	.	/	/
Cc1ccc(-n2nc3ccc(N)cc3n2)cc1	.	88	.	.	76	.
COc1ccc(C2(C)NC(=O)N(CC(=O)c3cc(C)n(C4CC4)c3C)C2=O)cc1 (stereo unspecified)	/	.	/	.	/	/
CCCNC(=O)N(C)C[C@@H]1Oc2ncc(Br)cc2C(=O)N([C@H](C)CO)C[C@@H]1C	/	/	/	.	/	/
CCCC(=O)Nc1nc(C)c(-c2csc(Nc3ccccc3C)n2)s1	.	.	.	.	/	/
CCc1cccc(NC(=O)Cc2ccc([N+](=O)[O-])cc2)c1	.	.	.	.	/	/
CCOc1ccccc1N/C=C(\C#N)c1nc2ccccc2n1C	.	.	.	.	/	/
O=C(Nc1ccccc1)C(=O)c1c[nH]c2ccccc12	68	102	.	.	129	28
CCCS(=O)(=O)Nc1c(OC)ccc2c1c(C(=O)OCC)c(C)n2C	.	85	.	.	74	119
CCNC(=S)N=Nc1c(O)[nH]c2ccc(C(C)C)cc12	.	123	.	.	72	80
CNc1sc(C(=O)c2ccccc2F)c(N)c1-c1nc2ccccc2s1	.	90	.	.	88	48
Cc1ccc(NC(=O)Nc2cnc3ccccc3c2)cc1	.	93	.	.	104	22
Cc1noc(C(=O)NCc2ccccc2)c1Cl	.	.	.	.	/	/
Cc1ccc(NC(=O)CO/N=C(\N)c2nonc2N)cc1C	.	.	.	.	/	/
CC(NC(=O)c1cc(F)c(F)c(F)c1F)c1ccc(-n2ccnc2)cc1 (stereo unspecified)	.	96	.	.	50	18
CCOc1ccc(NC(=O)c2csc3c2CCCC3)cc1	?	146	.	.	110	45
CCN(CC)C(=O)Cn1cc(C(=O)C(=O)N2CCc3ccccc32)c2ccccc21	.	98	.	.	89	243
O=C(N/N=C/c1c[nH]c2c1ccc1ccccc12)c1ccc([N+](=O)[O-])cc1	.	105	.	.	79	11
O=C(O)c1ccc(C(=O)C(=O)c2ccccc2)cc1	.	.	.	.	/	/
SMILES	HSF-1 act	AHR act	HSF1 inhib	FXN GAA850 act	AHR act confirm	PXR counter
Cc1ccc(C(=O)N/N=C/c2ccc(-c3ccccc3[N+](=O)[O-])o2)cn1	.	93	.	.	109	16
CCNC(=S)NC1CC2CCCC(C1)N2Cc1ccc(C)cc1 (stereo unspecified)	.	.	.	.	/	/
CC1CCN(C(=O)CSc2nc3c(cnn3-c3ccccc3)c(=O)[nH]2)CC1	.	.	.	.	/	/
COc1ccc(/C=C/C(=O)NC(=S)NNC(=O)c2cccnc2)cc1	.	.	.	.	/	/
O=c1c2ccccc2cnn1-c1ccc(Cl)cc1	.	133	.	.	117	47
COc1cc2cnc(-c3ccccc3)cc2cc1OC	/	114	/	.	122	14
COc1ccc(S(=O)(=O)Nc2cc3c(C(C)=O)c(C)oc3c3ccccc23)cc1	.	92	.	.	76	255
NC(=O)c1c(NC(=O)c2cccnc2Cl)sc2c1CCCC2	.	103	.	.	.	.
